# Assay outcomes: PubChem, National Center for Advancing Translational Sciences (NCATS)
# ELG1 repair inh: qHTS screen for small molecules that inhibit ELG1-dependent DNA repair in human embryonic kidney (HEK293T) cells expressing luciferase-tagged ELG1; HEK293T ELG1-luciferase reporter, luminescence, 16 h; DNA damage induced by 5-fluorouridine; Potency, µM (series often up to 46.1 µM), actives largely listed as inhibitors; actives 2.3% (n = 330,000); further: nearly all actives have a fitted effect of over 55% in size
#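 Reporter activity after DNA damage by 5-fluorouridine is monitored. Compound-treated cells incubate 16 hr at 37 °C, then ONE-Glo is added for 30 min before luminescence reading.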
# BRCA1 expr up: qHTS Assay to Identify Small Molecule Activators of BRCA1 Expression. MCF7-BRCA1-FFLuc reporter, luminescence, 48 h; response scale: scaled: vehicle 0%, 10 µM genistein 100%. Potency, µM (titrated, usually from 46.1 µM), usual class: activators. actives 1.1% (n = 380,000); further: nearly all actives have a fitted effect of over 80% in size
#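 Compounds are tested at multiple concentrations on MCF7 BRCA1-luciferase reporter cells seeded at 2000 per well; after 48 h, a single luminescence end-point is taken and curves fitted to the normalized data.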
# IL2 activator: qHTS of IL-2 Activators. activation, % (series mostly up to about 46 µM). IL-2 activation reporter assay, cell-based qHTS; stimulated with anti-CD3/CD4/CD28 beads; in transgenic mouse T cells. actives 0.065% (n = 360,000); in the data active means activation above about 50%; inconclusive means mostly about 30% to 49%
#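 Screening format: compound pinned onto unstimulated transgenic mouse T cells, 60 min incubation, then anti-CD3/anti-CD4/anti-CD28 bead stimulation for 18 hours at 37 degrees C, followed by EGFP and DsRed detection.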
# Nrf2 ARE act: qHTS of Nrf2 Activators; actives 0.31% (n = 410,000); Potency, µM (highest dose often 46.1 µM), actives largely listed as activators; AREc32 ARE-luciferase reporter (MCF7-derived line), luminescence, 24 h; further: nearly all actives have a fitted effect of over 65% in size
#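 Luciferase luminescence (Steady-Glo, 30 min at room temperature) served as the read-out of ARE activation in AREc32 cells treated with compounds for 24 hr at 37 deg C.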
# Hits are given with their value; - = inactive; ? = inconclusive; . = no result given; [ ] = dose if it differs, or a comment. Rows were chosen to be rich in hits. Some 3.1% of all compounds tested hit in one or more screens of this group. Unless noted, the call rests on the fitted dose curve; in most records, active means well fitted curve in the direction sought with a large enough effect; inconclusive means small, poorly fitted or top-dose-only effect, or another doubt; inactive means no such curve, though single readings can be large; an effect the other way counts as inactive or inconclusive.
SMILES,ELG1 repair inh,BRCA1 expr up,IL2 activator,Nrf2 ARE act
COc1cccc(OC)c1C1=CC(=O)C[C@H](c2ccc3c(c2)OCO3)C1,9.2µM,-,-,-
CCNC(=O)CC1C(=O)N(c2cccc(OC)c2)C(=O)N1Cc1ccc(OC)c(OC)c1 (centres undefined),.,-,.,-
Cc1cc(Cl)c2oc(C(=O)N(C)C3CCOC3)c(C)c2c1 (centres undefined),?,2.51µM,-,-
COc1ccccc1N=Nc1nc(-c2ccccc2)c(-c2ccccc2)[nH]1,23.1µM,-,-,-
CCn1c(SCC(=O)N2CCN(c3ccccc3)CC2)nnc1-c1ccoc1C,16µM,-,-,-
Cc1cc(C)n(-c2ccc(C(=O)Nc3cccc(S(=O)(=O)N(C)C)c3)cc2)n1,9.2µM,-,-,-
O=C1c2ccccc2NC(c2ccccc2O)N1O (centres undefined),?,-,-,-
Cn1nc(C(C)(C)C)cc1C(=O)NNC(=O)c1cccc(Cl)c1,7.3µM,-,-,-
CC(=O)Nc1ccc(NC2=C/C(=N/S(=O)(=O)c3cccs3)c3ccccc3C2=O)cc1,1.6µM,-,-,-
CC(=O)Nc1c(Br)cc2c(c1Br)C(=O)c1ccccc1-2,.,-,-,-
O=C(Nc1nc2c(F)cccc2s1)c1ccc([N+](=O)[O-])o1,?,-,-,10µM
CCc1c(C)nc2ncnn2c1NCCc1ccc(OC)c(OC)c1,11.6µM,-,-,-
Cc1ccc2c(Cl)c(C(=O)NCCc3ccccc3)sc2c1,?,3.2µM,-,-
COc1ccc(/C=C/C(=O)c2ccc(O)cc2)cc1CN1CCOCC1,-,-,-,?
COc1cccc(-c2nnc(-c3ccc4ccccc4c3)o2)c1,.,?,-,-
Cc1cccc(N2CCN(C(=O)C3CCC(CNS(=O)(=O)c4cccs4)CC3)CC2)c1C (centres undefined),9.2µM,-,-,-
CC(=O)Oc1ccc(/C=C2/CCc3ccccc3C2=O)cc1,?,12.6µM,-,-
CCOC(=O)c1c(C)oc2ncnc(Nc3cc(Cl)ccc3OC)c12,.,.,.,-
COc1ccc(OC)c2[nH]c(=O)c(CCNC(=O)c3cc4ccccc4o3)cc12,18µM,-,-,-
CC(C)Oc1ccc(C(=O)NCc2cccs2)cc1,?,13µM,-,-
COc1ccc(CCNC(=O)CCSCc2ccccc2Cl)cc1OC,.,.,.,-
CCN1C(=O)[C@H]2[C@@H](c3ccc(C(F)(F)F)cc3)N[C@]3(CCCN(Cc4ccco4)C3=O)[C@H]2C1=O,.,-,-,-
O=C(NCc1ccco1)c1ccc2sc([C@H]3C[C@H](O)[C@@H](CO)O3)nc2c1,.,-,-,-
Cc1ccc(NP(=O)(c2ccc(N(C)C)cc2NC(=O)c2cccs2)N2CCOCC2)cc1Cl (centres undefined),16µM,-,-,-
COc1ccccc1CN(Cc1nc2ccccc2c(=O)[nH]1)S(=O)(=O)c1ccc(C)cc1,23.1µM,-,-,-
SMILES,ELG1 repair inh,BRCA1 expr up,IL2 activator,Nrf2 ARE act
O=C(Nc1ccccc1)N1CCN(c2cccc(C(F)(F)F)c2)CC1,?,-,-,-
c1ccc(Sc2ncnc3c2oc2ccccc23)nc1,?,11µM,-,?
CCc1ccc(NC(=O)NCc2ccc3c(c2)OCO3)cc1,-,-,-,-
CC(/C=N/NC(=O)Cc1cccs1)=C\c1ccco1,?,-[1.84 µM],-,14µM
COc1ccc(CCNc2nc(N3CCOCC3)nc(N3CCOCC3)n2)cc1OC,?,-,-,-
N/C(=N\OC(=O)Oc1ccccc1)c1cccc([N+](=O)[O-])c1,-,-,-,-
COc1ccc(Nc2nc3ccc(OC)cc3s2)cc1,?,7.94µM,-,-
COc1ccc(CCNC(=O)CSCc2nc(-c3ccc(OC)c(OC)c3)oc2C)cc1OC,.,.,.,-
CN(C)S(=O)(=O)c1cccc(NC(=O)c2cc(-c3cccs3)nn2-c2cccc(Cl)c2)c1,12µM,-,-,-
O=C(COc1ccccc1C(=O)NCc1ccccn1)Nc1ccc(Br)cc1,16µM,-,-,-
COc1ccc(S(=O)(=O)Nc2ccc3c(c2)C(=O)N([C@H](C)CO)C[C@H](C)[C@@H](CN(C)S(=O)(=O)c2ccc(OC)cc2)O3)cc1,.,-,-,-
CCOc1cc(NC(=S)NCC2CCCO2)c(OCC)cc1NC(=O)c1ccccc1C (centres undefined),-,-,-,-
Cc1ccc(Nc2ncnc(-n3cccc3)n2)cc1Cl,?,6.3µM,-,?
COC(=O)c1cc(OC)c(OC)cc1NC(=O)c1ccc(C)o1,23µM,-,-,-
CN(C)c1cccc(C(=O)Nc2cccc(S(=O)(=O)NC3=NCCC3)c2)c1,?,4µM,-,-
CCCCNC(=O)c1cn(CC)c2cc(N3CCN(C)CC3)c(F)cc2c1=O,-,-,-,-
Cc1cc(=O)oc2c(C)c(OC(C)C(=O)NCC(O)c3ccccc3)ccc12 (centres undefined),-,-,-,-
COc1ccc(C(=O)Nc2nc3ccccc3s2)c(OC)c1,3.66µM,-,-,-
COc1ccc(-c2nc(CNS(=O)(=O)c3ccccc3)cs2)cc1,.,.,.,-
COc1cccc2c1C(=O)c1c(O)c3c(c(O)c1C2=O)C[C@@](O)(C(C)=O)C[C@@H]3O[C@H]1C[C@H](N)[C@H](O)[C@H](C)O1,3.3µM,-,-,-
CSCCC(NS(=O)(=O)c1ccc2c(c1)OCCO2)C(=O)N(C)Cc1ccc(C)cc1 (centres undefined),-,-,-,-
CCCCn1c(=O)[nH]c(=O)c2c1nc(Cn1ncc(Cl)c(Cl)c1=O)n2CCC,23µM,-,-,-
FC(F)(F)c1nc(-c2ccncc2)ncc1-c1nnnn1-c1ccccc1,-,-,-,-
O=C(c1cc(COc2ccc(F)cc2F)on1)N1CC2C[C@@H]3CC1C[C@H](C2)C3,?,-,-,-
O=C(COc1ccc([N+](=O)[O-])cc1)N1CCN(c2nnc(-c3ccccc3)c3ccccc23)CC1,-,-,-,-
SMILES,ELG1 repair inh,BRCA1 expr up,IL2 activator,Nrf2 ARE act
Brc1csc(/C=N/Nc2nc3ccccc3s2)c1,?,-,-,?
CCCCOc1ccc(C)cc1CN(CCO)CCO,-,-,-,-
CC(C)c1ccc(Nc2ncnc3c2c(-c2ccccc2)cn3-c2ccccc2)cc1,.,.,.,-
O=C(Nc1ccc(N2CCOCC2)c(S(=O)(=O)Nc2ccccc2Cl)c1)c1ccc(=O)[nH]n1,.,-,-,-
Cc1ccc(C(=O)CSc2nnc(N)s2)c(C)c1,?,4.47µM,-,-
CCc1ccc(NC(=O)CSC2=C(C#N)C(c3ccco3)C3=C(CCCC3=O)N2)cc1 (centres undefined),?,-,-,?
Cn1cnc(S(=O)(=O)N2CCC(C(=O)NCc3ccccc3)CC2)c1,.,.,.,-
COc1ccc(-c2nc(-c3ccccc3)c(-c3ccccc3)[nH]2)cc1Br,.,.,.,-
COc1ccc(/C=N/Nc2nc(Nc3ccccc3)nc(N3CCCCC3)n2)cc1OC,5.8µM,-,-,-
CCCNC(=O)CCC(=O)N1Cc2cccc(OC)c2Oc2ncccc21,.,.,.,-
COc1ccccc1NC(=S)N(Cc1ccco1)Cc1cc2cc(C)ccc2[nH]c1=O,16µM,-,-,-
COC(C(=O)C(O)C(C)O)C1Cc2cc3cc(OC4CC(OC5CC(O)C(O)C(C)O5)C(O)C(C)O4)c(C)c(O)c3c(O)c2C(=O)C1OC1CC(OC2CC(OC3CC(C)(O)C(O)C(C)O3)C(O)C(C)O2)C(O)C(C)O1 (centres undefined),.,-,.,.
